Holding throughout (experiment): DAPPL (digital affinity profiling via proximity ligation, sequencing); 10 mM Tris-HCl pH 7.5, 50 mM NaCl, 1 mM DTT, 4% glycerol, room temperature, 30 min; GST-TFs on glutathione beads, 16-mer random dsDNA library, 0.1% formaldehyde crosslink after washing; high values mean tight binding
One assay addresses T1, FEV (Homo sapiens, UniProt Q99581 1-238).
T1 sequence: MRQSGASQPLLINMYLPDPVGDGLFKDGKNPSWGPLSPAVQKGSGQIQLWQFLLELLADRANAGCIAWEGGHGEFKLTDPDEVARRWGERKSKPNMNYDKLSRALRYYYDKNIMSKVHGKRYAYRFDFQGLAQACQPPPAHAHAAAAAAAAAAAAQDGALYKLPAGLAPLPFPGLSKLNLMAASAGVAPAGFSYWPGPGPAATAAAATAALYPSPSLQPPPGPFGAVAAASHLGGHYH
The note with it: protein: recombinant; tags: N-terminal GST; dsDNA, one strand shown. The gist of the method: (§1)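 Binding signal is given per hexamer as its read frequency for a factor divided by its frequency in the tag-only sample. GST-fused human transcription factors were expressed in yeast, captured on glutathione beads, barcoded with DNA and pooled with that sample, then incubated with 200 nmole of a 16-mer random double-stranded DNA library in Tris/NaCl/DTT/glycerol buffer for 30 min at room temperature. The pools were then washed, crosslinked, proximity-ligated, amplified by PCR and sequenced on an Illumina NextSeq500.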

A further assay deals with ETV5 (Homo sapiens, UniProt P41161 1-510). The note with it: protein: recombinant; tags: N-terminal GST; dsDNA, one strand shown. The method in brief: as §1
The target in a further assay is HSF1 (Homo sapiens, UniProt Q00613 1-529). The note with it: protein: recombinant; tags: N-terminal GST; chain copies: 3; dsDNA, one strand shown. The method in brief: as §1
A further assay deals with T2, SPIC (Homo sapiens, UniProt Q8N5J4 1-248).
T2 sequence: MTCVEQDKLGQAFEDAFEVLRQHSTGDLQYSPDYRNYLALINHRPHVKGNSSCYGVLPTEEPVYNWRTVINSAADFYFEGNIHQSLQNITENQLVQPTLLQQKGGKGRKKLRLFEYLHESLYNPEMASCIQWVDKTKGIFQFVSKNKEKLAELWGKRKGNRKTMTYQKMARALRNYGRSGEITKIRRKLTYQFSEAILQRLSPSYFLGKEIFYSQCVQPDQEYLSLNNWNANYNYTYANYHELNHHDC
As to conditions: protein: recombinant; tags: N-terminal GST; dsDNA, one strand shown. The method in brief: as §1

In a further assay the target is ELF4 (Homo sapiens, UniProt Q99607 1-663). As to conditions: protein: recombinant; tags: N-terminal GST; dsDNA, one strand shown. The method in brief: as §1
Another assay deals with T3, ELK4 (Homo sapiens, UniProt P28324-2 1-405).
T3 sequence: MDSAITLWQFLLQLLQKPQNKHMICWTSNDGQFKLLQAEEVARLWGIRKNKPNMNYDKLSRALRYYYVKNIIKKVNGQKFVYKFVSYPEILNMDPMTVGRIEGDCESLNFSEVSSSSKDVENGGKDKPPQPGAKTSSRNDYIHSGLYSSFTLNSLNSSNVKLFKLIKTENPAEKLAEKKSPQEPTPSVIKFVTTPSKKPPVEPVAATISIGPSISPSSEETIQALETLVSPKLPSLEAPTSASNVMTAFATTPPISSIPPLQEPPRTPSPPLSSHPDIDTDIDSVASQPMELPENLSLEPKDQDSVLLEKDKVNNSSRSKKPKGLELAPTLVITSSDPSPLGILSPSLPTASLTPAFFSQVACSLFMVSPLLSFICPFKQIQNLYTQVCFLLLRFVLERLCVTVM
As to conditions: protein: recombinant; tags: N-terminal GST; dsDNA, one strand shown. The method in brief:
as §1

The target in the next assay is T4, ETV2 (Homo sapiens, UniProt O00321 1-342).
T4 sequence: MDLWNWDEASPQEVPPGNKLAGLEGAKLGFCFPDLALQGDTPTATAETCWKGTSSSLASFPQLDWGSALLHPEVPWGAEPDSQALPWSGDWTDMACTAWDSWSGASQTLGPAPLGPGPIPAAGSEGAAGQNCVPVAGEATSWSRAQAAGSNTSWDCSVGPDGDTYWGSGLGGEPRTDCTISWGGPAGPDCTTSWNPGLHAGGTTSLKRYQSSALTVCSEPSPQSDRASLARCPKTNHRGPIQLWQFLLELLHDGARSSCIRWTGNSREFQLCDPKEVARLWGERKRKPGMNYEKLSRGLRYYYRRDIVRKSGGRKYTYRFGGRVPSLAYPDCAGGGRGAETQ
The note with it: protein: recombinant; tags: N-terminal GST; dsDNA, one strand shown. The gist of the method: as §1

For another assay, the target named is T5, ELF3 (Homo sapiens, UniProt P78545 1-371).
T5 sequence: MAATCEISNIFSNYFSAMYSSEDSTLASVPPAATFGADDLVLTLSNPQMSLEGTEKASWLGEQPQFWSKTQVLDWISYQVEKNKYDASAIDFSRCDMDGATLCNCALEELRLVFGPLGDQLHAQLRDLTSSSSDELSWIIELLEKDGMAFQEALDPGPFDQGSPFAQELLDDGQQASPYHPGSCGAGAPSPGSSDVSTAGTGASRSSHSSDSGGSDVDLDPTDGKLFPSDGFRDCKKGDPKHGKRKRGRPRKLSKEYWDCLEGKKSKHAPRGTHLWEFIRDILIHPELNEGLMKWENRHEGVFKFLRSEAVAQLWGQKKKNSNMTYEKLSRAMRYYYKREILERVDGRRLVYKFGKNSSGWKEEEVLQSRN
As to conditions: protein: recombinant; tags: N-terminal GST; dsDNA, one strand shown. The method in brief:
as §1

For another assay, the target named is CRX (Homo sapiens, UniProt O43186 1-299). As to conditions: protein: recombinant; tags: N-terminal GST; dsDNA, one strand shown. The method in brief:
as §1

In the next assay the target is ETV1 (Homo sapiens, UniProt P50549 1-477). The note with it: protein: recombinant; tags: N-terminal GST; dsDNA, one strand shown. The gist of the method:
as §1

A further assay concerns the target T6, ERF (Homo sapiens, UniProt P50548 1-548).
T6 sequence: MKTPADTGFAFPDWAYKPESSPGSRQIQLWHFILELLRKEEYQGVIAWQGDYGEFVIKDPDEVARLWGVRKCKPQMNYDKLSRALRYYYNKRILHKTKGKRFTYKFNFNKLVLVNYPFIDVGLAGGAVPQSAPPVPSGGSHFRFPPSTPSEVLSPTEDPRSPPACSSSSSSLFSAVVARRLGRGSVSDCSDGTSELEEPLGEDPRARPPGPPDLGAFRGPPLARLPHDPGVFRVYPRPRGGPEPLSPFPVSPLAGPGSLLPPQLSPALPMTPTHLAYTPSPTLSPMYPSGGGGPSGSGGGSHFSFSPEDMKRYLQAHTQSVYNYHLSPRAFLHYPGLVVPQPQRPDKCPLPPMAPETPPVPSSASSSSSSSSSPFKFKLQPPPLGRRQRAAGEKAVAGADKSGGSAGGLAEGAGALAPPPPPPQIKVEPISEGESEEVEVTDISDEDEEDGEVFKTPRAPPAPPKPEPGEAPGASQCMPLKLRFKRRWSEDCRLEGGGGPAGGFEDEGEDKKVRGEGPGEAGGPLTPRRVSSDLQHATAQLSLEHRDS
As to conditions: protein: recombinant; tags: N-terminal GST; dsDNA, one strand shown. The gist of the method:
as §1

The next assay addresses T7, ETV3L (Homo sapiens, UniProt Q6ZN32 1-361).
T7 sequence: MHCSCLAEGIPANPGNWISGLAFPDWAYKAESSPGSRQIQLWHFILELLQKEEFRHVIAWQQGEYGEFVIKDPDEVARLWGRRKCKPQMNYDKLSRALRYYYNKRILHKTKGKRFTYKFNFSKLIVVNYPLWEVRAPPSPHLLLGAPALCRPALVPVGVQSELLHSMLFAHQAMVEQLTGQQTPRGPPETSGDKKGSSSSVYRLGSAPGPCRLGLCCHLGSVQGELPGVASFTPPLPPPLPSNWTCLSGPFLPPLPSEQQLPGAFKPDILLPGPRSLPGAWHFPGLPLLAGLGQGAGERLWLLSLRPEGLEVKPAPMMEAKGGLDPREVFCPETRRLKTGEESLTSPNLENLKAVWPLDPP
The note with it: protein: recombinant; tags: N-terminal GST; dsDNA, one strand shown. The method in brief:
as §1

The target of a further assay is T8, ETS2 (Homo sapiens, UniProt P15036 1-469).
T8 sequence: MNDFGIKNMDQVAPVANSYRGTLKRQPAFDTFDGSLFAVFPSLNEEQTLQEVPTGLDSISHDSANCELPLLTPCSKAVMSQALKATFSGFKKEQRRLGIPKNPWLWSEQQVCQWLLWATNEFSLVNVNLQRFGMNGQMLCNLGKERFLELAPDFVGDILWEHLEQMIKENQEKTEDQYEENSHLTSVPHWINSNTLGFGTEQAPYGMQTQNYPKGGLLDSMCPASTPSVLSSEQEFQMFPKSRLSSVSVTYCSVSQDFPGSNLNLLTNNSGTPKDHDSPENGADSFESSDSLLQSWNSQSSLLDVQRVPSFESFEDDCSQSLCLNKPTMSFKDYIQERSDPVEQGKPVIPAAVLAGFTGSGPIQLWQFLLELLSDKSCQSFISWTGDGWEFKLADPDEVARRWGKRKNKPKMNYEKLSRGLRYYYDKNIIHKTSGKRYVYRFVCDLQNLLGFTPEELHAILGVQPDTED
The note with it: protein: recombinant; tags: N-terminal GST; dsDNA, one strand shown. The gist of the method:
as §1

A further assay has as its target T9, SPDEF (Homo sapiens, UniProt O95238 1-335).
T9 sequence: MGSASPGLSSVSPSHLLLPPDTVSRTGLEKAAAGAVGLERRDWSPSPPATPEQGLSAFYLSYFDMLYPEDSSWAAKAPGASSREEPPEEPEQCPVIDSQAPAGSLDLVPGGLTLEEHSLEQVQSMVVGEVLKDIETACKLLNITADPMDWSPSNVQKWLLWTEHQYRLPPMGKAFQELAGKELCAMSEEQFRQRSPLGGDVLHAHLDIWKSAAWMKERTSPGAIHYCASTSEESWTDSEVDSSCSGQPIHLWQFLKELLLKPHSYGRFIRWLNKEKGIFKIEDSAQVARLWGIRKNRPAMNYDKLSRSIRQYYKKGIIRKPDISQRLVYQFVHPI
As to conditions: protein: recombinant; tags: N-terminal GST; dsDNA, one strand shown. The gist of the method: as §1

For another assay, the target named is T10, ETV7 (Homo sapiens, UniProt Q9Y603 1-341).
T10 sequence: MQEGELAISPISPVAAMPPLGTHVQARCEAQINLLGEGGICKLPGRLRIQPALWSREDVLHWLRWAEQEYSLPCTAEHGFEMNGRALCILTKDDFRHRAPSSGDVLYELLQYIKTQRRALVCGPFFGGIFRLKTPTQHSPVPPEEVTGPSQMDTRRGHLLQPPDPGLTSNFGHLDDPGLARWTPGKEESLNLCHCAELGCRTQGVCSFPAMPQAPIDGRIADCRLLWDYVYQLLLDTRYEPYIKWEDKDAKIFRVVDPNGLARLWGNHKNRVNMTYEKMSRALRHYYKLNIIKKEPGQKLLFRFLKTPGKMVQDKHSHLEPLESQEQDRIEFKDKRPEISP
As to conditions: protein: recombinant; tags: N-terminal GST; dsDNA, one strand shown. The method in brief:
as §1

The next assay addresses T11, ELF5 (Homo sapiens, UniProt Q9UKW6-2 1-255).
T11 sequence: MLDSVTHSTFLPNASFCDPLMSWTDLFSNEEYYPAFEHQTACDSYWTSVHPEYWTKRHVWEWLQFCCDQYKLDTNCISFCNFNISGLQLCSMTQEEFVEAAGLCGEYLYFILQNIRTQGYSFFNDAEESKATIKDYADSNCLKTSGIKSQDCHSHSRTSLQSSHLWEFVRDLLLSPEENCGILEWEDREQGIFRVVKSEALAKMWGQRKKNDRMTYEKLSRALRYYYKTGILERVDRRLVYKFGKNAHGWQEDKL
As to conditions: protein: recombinant; tags: N-terminal GST; dsDNA, one strand shown. The method in brief:
as §1

For the next assay, the target named is T12, ETV3 (Homo sapiens, UniProt P41162-2 1-143).
T12 sequence: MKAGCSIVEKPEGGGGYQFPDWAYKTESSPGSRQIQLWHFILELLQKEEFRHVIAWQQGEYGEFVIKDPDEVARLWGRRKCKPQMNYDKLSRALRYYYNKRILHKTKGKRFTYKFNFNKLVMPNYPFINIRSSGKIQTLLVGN
The note with it: protein: recombinant; tags: N-terminal GST; dsDNA, one strand shown. The gist of the method: as §1

In a further assay the target is ETV6 (Homo sapiens, UniProt P41212 1-452). The note with it: protein: recombinant; tags: N-terminal GST; dsDNA, one strand shown. The method in brief:
as §1

Results on 1 sequence are retold here after paper PMC7862700, “An all-to-all approach to the identification of sequence-specific readers for epigenetic DNA modifications on cytosine”.

Chain of ELF4 (Q99607 whole entry): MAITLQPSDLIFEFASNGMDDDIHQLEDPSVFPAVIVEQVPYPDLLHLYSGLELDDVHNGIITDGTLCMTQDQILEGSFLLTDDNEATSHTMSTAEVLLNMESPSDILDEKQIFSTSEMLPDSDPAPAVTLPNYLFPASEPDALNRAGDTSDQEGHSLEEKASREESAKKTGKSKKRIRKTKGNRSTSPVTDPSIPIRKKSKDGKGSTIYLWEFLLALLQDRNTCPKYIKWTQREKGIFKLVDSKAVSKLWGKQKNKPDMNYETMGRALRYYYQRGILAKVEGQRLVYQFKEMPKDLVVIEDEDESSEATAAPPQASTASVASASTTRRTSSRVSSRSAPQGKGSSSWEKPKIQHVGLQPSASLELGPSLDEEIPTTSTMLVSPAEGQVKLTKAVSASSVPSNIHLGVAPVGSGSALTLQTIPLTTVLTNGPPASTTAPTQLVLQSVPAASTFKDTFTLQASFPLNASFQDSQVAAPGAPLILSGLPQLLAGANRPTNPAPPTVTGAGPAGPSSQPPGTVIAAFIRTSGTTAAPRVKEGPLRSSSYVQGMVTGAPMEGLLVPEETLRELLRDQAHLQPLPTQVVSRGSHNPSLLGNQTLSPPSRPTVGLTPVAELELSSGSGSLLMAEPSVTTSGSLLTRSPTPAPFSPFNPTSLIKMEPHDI
Chain of ETV5 (P41161 whole entry): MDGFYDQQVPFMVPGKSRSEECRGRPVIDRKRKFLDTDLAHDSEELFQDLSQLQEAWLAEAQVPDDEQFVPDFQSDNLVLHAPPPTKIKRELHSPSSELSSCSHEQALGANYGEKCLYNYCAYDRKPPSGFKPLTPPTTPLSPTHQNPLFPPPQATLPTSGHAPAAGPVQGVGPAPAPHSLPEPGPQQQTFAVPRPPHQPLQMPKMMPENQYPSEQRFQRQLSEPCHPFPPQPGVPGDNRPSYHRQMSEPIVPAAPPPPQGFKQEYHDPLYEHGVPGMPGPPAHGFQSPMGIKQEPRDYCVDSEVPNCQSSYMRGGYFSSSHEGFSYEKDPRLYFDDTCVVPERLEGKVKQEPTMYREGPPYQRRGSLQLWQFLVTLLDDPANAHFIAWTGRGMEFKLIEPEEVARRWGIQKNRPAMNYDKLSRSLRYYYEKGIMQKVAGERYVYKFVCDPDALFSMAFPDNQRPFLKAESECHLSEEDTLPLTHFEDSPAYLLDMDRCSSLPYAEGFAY
Chain of ETV1 (P50549 whole entry): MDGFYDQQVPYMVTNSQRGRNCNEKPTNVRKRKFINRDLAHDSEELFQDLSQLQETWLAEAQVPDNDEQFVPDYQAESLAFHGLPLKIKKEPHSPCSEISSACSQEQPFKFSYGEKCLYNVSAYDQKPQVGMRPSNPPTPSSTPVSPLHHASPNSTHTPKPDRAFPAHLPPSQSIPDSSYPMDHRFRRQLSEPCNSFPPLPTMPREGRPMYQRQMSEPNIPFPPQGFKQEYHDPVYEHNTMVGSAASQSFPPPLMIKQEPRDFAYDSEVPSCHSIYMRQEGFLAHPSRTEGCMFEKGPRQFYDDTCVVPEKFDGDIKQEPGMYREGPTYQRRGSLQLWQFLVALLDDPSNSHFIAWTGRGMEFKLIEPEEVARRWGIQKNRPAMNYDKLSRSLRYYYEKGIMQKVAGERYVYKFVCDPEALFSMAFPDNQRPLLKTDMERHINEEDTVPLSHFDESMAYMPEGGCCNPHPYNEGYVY
Chain of CRX (O43186 whole entry): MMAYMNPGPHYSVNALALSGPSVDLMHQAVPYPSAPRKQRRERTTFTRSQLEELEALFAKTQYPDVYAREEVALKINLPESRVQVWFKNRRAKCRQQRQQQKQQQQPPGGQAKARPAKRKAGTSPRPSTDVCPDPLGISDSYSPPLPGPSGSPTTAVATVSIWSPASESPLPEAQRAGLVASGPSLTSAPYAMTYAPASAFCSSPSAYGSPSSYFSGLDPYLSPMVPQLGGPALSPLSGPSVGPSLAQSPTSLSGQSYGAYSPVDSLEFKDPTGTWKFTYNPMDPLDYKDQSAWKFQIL
Chain of ETV6 (P41212 whole entry): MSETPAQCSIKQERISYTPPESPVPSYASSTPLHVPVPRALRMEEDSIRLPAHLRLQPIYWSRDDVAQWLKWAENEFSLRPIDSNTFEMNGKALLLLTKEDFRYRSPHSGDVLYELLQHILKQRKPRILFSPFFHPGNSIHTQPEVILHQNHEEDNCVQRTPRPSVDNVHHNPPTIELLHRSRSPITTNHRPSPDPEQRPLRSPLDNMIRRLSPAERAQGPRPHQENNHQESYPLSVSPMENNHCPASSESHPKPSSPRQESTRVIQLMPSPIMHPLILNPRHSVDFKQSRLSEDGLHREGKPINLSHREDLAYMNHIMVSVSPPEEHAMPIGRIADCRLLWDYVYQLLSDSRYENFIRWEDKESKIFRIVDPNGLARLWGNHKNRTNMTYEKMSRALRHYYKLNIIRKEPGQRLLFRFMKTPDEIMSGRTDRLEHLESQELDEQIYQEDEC
Chain of HSF1 (Q00613 whole entry): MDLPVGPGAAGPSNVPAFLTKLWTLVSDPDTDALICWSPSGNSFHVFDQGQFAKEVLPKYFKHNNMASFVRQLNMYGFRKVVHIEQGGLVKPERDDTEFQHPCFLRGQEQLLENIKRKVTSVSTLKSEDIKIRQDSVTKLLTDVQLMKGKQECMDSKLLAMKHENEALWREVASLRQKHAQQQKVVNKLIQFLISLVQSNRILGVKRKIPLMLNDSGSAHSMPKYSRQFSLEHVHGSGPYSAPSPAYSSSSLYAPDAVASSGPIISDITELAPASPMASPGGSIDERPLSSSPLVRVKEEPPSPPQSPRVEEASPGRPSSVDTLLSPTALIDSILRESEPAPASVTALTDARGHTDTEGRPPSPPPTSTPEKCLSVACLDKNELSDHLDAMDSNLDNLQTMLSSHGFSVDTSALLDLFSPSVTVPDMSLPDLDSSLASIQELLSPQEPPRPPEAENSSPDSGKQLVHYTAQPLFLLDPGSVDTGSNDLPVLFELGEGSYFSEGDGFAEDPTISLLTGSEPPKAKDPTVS

Consider TATACA, for which the binding signal with FEV was 1.29 fold enrichment (6-mer frequency, TF over GST control); with ETV5, 1.35 fold enrichment (6-mer frequency, TF over GST control); with HSF1 it was 1.27 fold enrichment (6-mer frequency, TF over GST control); in the assay with SPIC, 1.28 fold enrichment (6-mer frequency, TF over GST control); in the assay with ELF4, 1.37 fold enrichment (6-mer frequency, TF over GST control); with ELK4 it was 1.28 fold enrichment (6-mer frequency, TF over GST control). Moreover, the binding signal with ETV2 is 1.28 fold enrichment (6-mer frequency, TF over GST control); with ELF3, 1.43 fold enrichment (6-mer frequency, TF over GST control); with CRX, 1.36 fold enrichment (6-mer frequency, TF over GST control); with ETV1 it was 1.43 fold enrichment (6-mer frequency, TF over GST control); with ERF, 1.34 fold enrichment (6-mer frequency, TF over GST control); with ETV3L it was 1.3 fold enrichment (6-mer frequency, TF over GST control). Besides, the binding signal with ETS2 was 1.37 fold enrichment (6-mer frequency, TF over GST control); with SPDEF, 1.44 fold enrichment (6-mer frequency, TF over GST control); in the assay with ETV7, 1.35 fold enrichment (6-mer frequency, TF over GST control); with ELF5 it was 1.29 fold enrichment (6-mer frequency, TF over GST control); with ETV3, 1.31 fold enrichment (6-mer frequency, TF over GST control); with ETV6, 1.25 fold enrichment (6-mer frequency, TF over GST control).
